Experimental findings from PubChem BioAssay (NCATS) are described below.

The structures appear in SMILES notation. Several values for one entry are separate records, joined by “and”; a condition that tells them apart may be missing. Identical values can stand only once. Inconclusive results are not listed. A structure can be active in one record and inactive in another. Activity calls are given as the source filed them. Calls come from the whole dose curve; as a rule, active = well fitted curve in the direction sought with a large enough effect; inconclusive = small, poorly fitted or top-dose-only effect, or another doubt; inactive = no such curve, though single readings can be large; an effect the other way counts as inactive or inconclusive.

For one assay, the system named is HeLa. Put plainly: Primary qHTS to identify gynecologic anti-cancer compounds using libraries of approved drugs and bioactive compounds (AID 1345084). Note: nearly all actives have a fitted effect of over 55% in size. Particulars: Gynecologic cancer cell panel viability, ATPlite luminescence, 48 h; series mostly up to 57.5 µM. In short, it runs like this: (§1)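 Five-concentration response, 48 h; readout is ATP-driven luciferase luminescence.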
(In general: In qHTS, concentration-response curves come from the screen itself.)

A further assay deals with Hek293T. Described as above. Particulars: Gynecologic cancer cell panel viability, ATPlite luminescence, 48 h, control line for the selectivity index; series mostly up to 57.5 µM. The gist of the method: as §1
For orientation: Cellular ATP, detected with luciferase, serves as a proxy for viable cell number.

In another assay the test system is JEG-3. The description is as above. Particulars: Gynecologic cancer cell panel viability, ATPlite luminescence, 48 h; series mostly up to 57.5 µM. The gist of the method:
as §1

A further assay has as its system OV90. The description is as above. The note with it: Gynecologic cancer cell panel viability, ATPlite luminescence, 48 h; series mostly up to 57.5 µM. In short, it runs like this: as §1
The subject of a further assay is PA-1. Described as above. Particulars: Gynecologic cancer cell panel viability, ATPlite luminescence, 48 h; series mostly up to 57.5 µM. In short, it runs like this: as §1
The test system of a further assay is SKOV3. The description is as above. The note with it: Gynecologic cancer cell panel viability, ATPlite luminescence, 48 h; series mostly up to 57.5 µM. In short, it runs like this:
as §1

For the next assay, the system named is Tov-21-G. Described as above. The note with it: Gynecologic cancer cell panel viability, ATPlite luminescence, 48 h; series mostly up to 57.5 µM. In short, it runs like this: as §1
The test system of the next assay is Tov112D. Described as above. Particulars: Gynecologic cancer cell panel viability, ATPlite luminescence, 48 h; series mostly up to 57.5 µM. In short, it runs like this:
as §1

Assay [1] is described as follows: Drug repurposing screens with cells derived from glioblastoma tumor samples (AID 1345199). Note: nearly all actives have a fitted effect of over 40% in size. Note: potency is the fitted concentration of half-maximal effect. The note with it: GBM patient neurospheres viability, ATP luminescence, 48 h. In short, it runs like this:
(§2)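 Four patient lines of CD133+ GBM neurospheres were screened at several concentrations; hits were retested in those lines plus three slower-growing GBM lines, using 48-hour treatment and ATP-based viability.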

In another assay the test system is astro. The assay is described as above. Particulars: viability, ATP luminescence, 48 h; series mostly up to 45.9 µM. The gist of the method: as §2
Setting [2] is: at 45.9 µM (top of the series), tumour line B.
[3] abbreviates: at 45.9 µM (top of the series), tumour line D.
Setting [4] is: at 46 µM (top of the series), tumour line A.
Where [5] appears, read: at 46.1 µM (top of the series), tumour line C.
[6] abbreviates: at 20 µM (top of the series), tumour line C.
Setting [7] is: at 21.2 µM (top of the series), tumour line B.
Where [8] appears, read: at 21.2 µM (top of the series), tumour line D.
% is set by controls: 0 for no effect and ±100 for the full control effect.

For the compound `O=S(=O)(O)NC1CCCCC1`, the Potency result in the assay with HeLa, in the assay with Hek293T, in the assay on JEG-3, in the assay with OV90, with PA-1 and in the assay on SKOV3 was “inactive” each time. Further, the Potency entry with Tov-21-G, in the assay on Tov112D and in the assay on astro was “inactive” each time. For the same compound, the results for the activity, negative = cell killing in assay [1] (setting [2]), in [1] (setting [3]) and in assay [1] (setting [4]) were -10.5% (inactive), -5.78% (inactive) and -19.1% (inactive), respectively.

For the compound `CC(=O)Nc1ccc(/C=N/NC(N)=S)cc1`, the Potency result with HeLa, in the assay on Hek293T, in the assay with JEG-3, in the assay with OV90, in the assay with PA-1 and with Tov-21-G was “inactive” throughout. Besides, the Potency entry in the assay with Tov112D and with astro was “inactive” each time. Besides, the activity, negative = cell killing in assay [1] (setting [2]) is -6.76% (inactive) and -4.79% (inactive); in [1] (setting [3]), -13.7% (inactive) and -15.9% (inactive); in assay [1] (setting [4]) it was -28.2% (inactive); in [1] (setting [5]) it was -27.6% (inactive) and -20.2% (inactive).

For `CC(=O)OCC(=O)[C@@]1(O)CC[C@H]2[C@@H]3CCC4=CC(=O)CC[C@]4(C)[C@H]3C(=O)C[C@@]21C`, the Potency entry with HeLa, in the assay with Hek293T, with JEG-3, in the assay on OV90, with PA-1 and in the assay on SKOV3 was “inactive” each time. Also, the Potency entry in the assay with Tov-21-G, in the assay on Tov112D and in the assay on astro was “inactive” in each case. Further, the activity, negative = cell killing in assay [1] (setting [2]) is -22% (inactive). In addition, the Potency in [1] (tumour line A) was 25.1 µM (active).

On to `CC(C)(C)NCC(O)COc1ccc(NC(=O)NC2CCCCC2)cc1` (stereo unspecified), for which the Potency entry in the assay with HeLa, in the assay on Hek293T, in the assay with JEG-3, with OV90, with PA-1 and in the assay on SKOV3 was “inactive” in each case. In addition, the Potency result in the assay on Tov-21-G, with Tov112D and with astro was “inactive” each time. The activity, negative = cell killing in [1] (setting [2]) was -25.7% (inactive). The Potency in [1] (tumour line A) is 31.6 µM (active).

Turning to `C[C@H]1O[C@H](O[C@H]2[C@H](O)[C@@H](O)[C@@H](O[C@H]3[C@H](O)[C@@H](O)[C@H](O)O[C@@H]3CO)O[C@@H]2CO)[C@H](O)[C@@H](O)[C@@H]1N[C@H]1C=C(CO)[C@@H](O)[C@H](O)[C@H]1O`, the Potency entry in the assay on HeLa, in the assay on Hek293T, in the assay with JEG-3, in the assay on OV90, with PA-1 and in the assay on Tov-21-G was “inactive” each time. Besides, the Potency result in the assay with Tov112D and in the assay with astro was “inactive” in each case. Further, the activity, negative = cell killing in assay [1] (setting [2]) was -6.62% (inactive); in assay [1] (setting [3]), 5.79% (inactive); in [1] (setting [5]), -10.2% (inactive).

For the compound `O=C(CCCN1CCN(c2ccccn2)CC1)c1ccc(F)cc1`, the Potency result with HeLa, in the assay on Hek293T, in the assay on JEG-3, with OV90, in the assay with PA-1 and in the assay on SKOV3 was “inactive” throughout. For the same compound, the Potency result in the assay on Tov-21-G, with Tov112D and in the assay on astro was “inactive” each time. Moreover, the activity, negative = cell killing in [1] (setting [2]) is -17% (inactive). In addition, in assay [1] (tumour line A), the Potency is 8.91 µM (active).

In the case of `Cc1c(O)cccc1C(=O)N[C@@H](CSc1ccccc1)[C@H](O)CN1C[C@H]2CCCC[C@H]2C[C@H]1C(=O)NC(C)(C)C`, the Potency entry in the assay with HeLa, in the assay on Hek293T, with JEG-3, with OV90, in the assay on PA-1 and in the assay on Tov-21-G was “inactive” each time. The Potency entry in the assay with Tov112D is “inactive”. The activity, negative = cell killing in [1] (setting [5]) is 0.268% (inactive). Also, the Potency in assay [1] (tumour line A) was 6.31 µM (active); in assay [1] (tumour line B) it was 11.2 µM (active); in [1] (tumour line D), 20 µM (active); in the assay on astro, 35.5 µM (active).

Consider `NC(=O)NNc1ccccc1`, for which the Potency entry in the assay with HeLa, in the assay with Hek293T, with JEG-3, in the assay with OV90, with PA-1 and in the assay with SKOV3 was “inactive” each time. The Potency entry in the assay on Tov-21-G, with Tov112D and in the assay with astro was “inactive” each time.

For the compound `CCOc1nc2cccc(C(=O)O)c2n1Cc1ccc(-c2ccccc2-c2nn[nH]n2)cc1`, the Potency entry in the assay on HeLa, with Hek293T, in the assay with JEG-3, with OV90, in the assay on PA-1 and with SKOV3 was “inactive” in each case. For the same compound, the Potency result with Tov-21-G and with Tov112D was “inactive” throughout. For the same compound, the activity, negative = cell killing in assay [1] (setting [2]) was 5.1% (inactive). For the same compound, the Potency with astro is 20 µM (active).

For `CC(COc1ccccc1)NC(C)C(O)c1ccc(O)cc1` (stereo unspecified), the Potency result with HeLa, with Hek293T, in the assay on JEG-3, in the assay on OV90, in the assay on PA-1 and in the assay on SKOV3 was “inactive” each time. The Potency result with Tov-21-G, with Tov112D and in the assay with astro was “inactive” in each case. Also, the activity, negative = cell killing in assay [1] (setting [6]) was -3.58% (inactive); in assay [1] (setting [7]), -2.68% (inactive); in assay [1] (setting [8]), -14.2% (inactive).

In the case of `CS(=O)(=O)c1ccc([C@@H](O)[C@@H](CF)NC(=O)C(Cl)Cl)cc1`, the Potency entry in the assay on HeLa, in the assay on Hek293T, in the assay on JEG-3, in the assay on OV90, with PA-1 and in the assay on SKOV3 was “inactive” each time. In addition, the Potency entry in the assay on Tov112D and in the assay with astro was “inactive” in each case. In addition, the activity, negative = cell killing is -23.2% (inactive) in assay [1] (setting [6]), -19.6% (inactive) in [1] (setting [7]) and -7.33% (inactive) in assay [1] (setting [8]).

For `c1ccc2c(CC3=NCCN3)cccc2c1`, the Potency result in the assay on HeLa, in the assay with Hek293T, in the assay with JEG-3, in the assay on OV90, in the assay on PA-1 and in the assay with SKOV3 was “inactive” each time. For the same compound, the Potency entry in the assay with Tov-21-G, in the assay with Tov112D and with astro was “inactive” throughout. Also, the activity, negative = cell killing in [1] (setting [3]) is -11.3% (inactive) and -15.4% (inactive); in assay [1] (setting [5]), -1.52% (inactive) and -0.846% (inactive) and -3.97% (inactive).

As for `COc1ccc(S(=O)(=O)Nc2nnc(CC(C)C)s2)cc1`, the Potency entry in the assay with HeLa, with Hek293T, with JEG-3, in the assay with OV90, with PA-1 and with Tov-21-G was “inactive” throughout. Further, the Potency result in the assay with Tov112D and in the assay on astro was “inactive” throughout. Moreover, the activity, negative = cell killing is -4.51% (inactive) and -11.1% (inactive) in [1] (setting [2]); -10.6% (inactive) and 2.66% (inactive) in assay [1] (setting [3]); -18% (inactive) in assay [1] (setting [4]); -23.9% (inactive) in assay [1] (setting [5]).

Consider `O=C(O)[C@@H]1CSCN1`, for which the Potency result with HeLa, in the assay on Hek293T, in the assay with JEG-3, in the assay on OV90, with PA-1 and with SKOV3 was “inactive” throughout. For the same compound, the Potency result in the assay with Tov-21-G, in the assay on Tov112D and in the assay on astro was “inactive” throughout.

Regarding `C[C@](N)(Cc1ccc(O)cc1)C(=O)O`, the activity change, negative = cytotoxicity with HeLa was 0.756% [at 6.55 µM] (inactive); in the assay with Hek293T, -0.946% [at 6.55 µM] (inactive); with JEG-3, 2.69% [at 6.55 µM] (inactive); in the assay on OV90, 0.672% [at 6.55 µM] (inactive); with PA-1, 12.1% [at 6.55 µM] (inactive); with Tov-21-G it was -3.06% [at 6.55 µM] (inactive). The activity change, negative = cytotoxicity with Tov112D is 0.865% [at 6.55 µM] (inactive). In addition, the activity, negative = cell killing in assay [1] (setting [2]) was -4.97% (inactive); in assay [1] (setting [3]), 3.89% (inactive); in assay [1] (setting [4]) it was -16.9% (inactive); in [1] (setting [5]) it was 0.308% (inactive). Further, the Potency result with astro is “inactive”.
